Holding throughout (test): PBM; 200 nM protein, PBS
Conditions in all cases: dsDNA, one strand shown

The target of assay [1] is T1, PAX4 (Homo sapiens, UniProt O43316 9-242, R200K).
T1 sequence: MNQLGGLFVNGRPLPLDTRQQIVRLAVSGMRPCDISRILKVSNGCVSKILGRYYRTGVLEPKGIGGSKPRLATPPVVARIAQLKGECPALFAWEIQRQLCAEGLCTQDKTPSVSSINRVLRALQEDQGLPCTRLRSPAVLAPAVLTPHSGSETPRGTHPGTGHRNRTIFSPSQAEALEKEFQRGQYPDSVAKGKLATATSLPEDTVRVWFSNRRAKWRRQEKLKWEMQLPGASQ

In assay [2] the target is T2, PAX4 (Homo sapiens, UniProt O43316 9-242).
T2 sequence: T1 sequence with K192R

Assay [3] deals with HOXA2 (Homo sapiens, UniProt O43364 129-215, R185T).
HOXA2 (Homo sapiens, UniProt O43364 129-215, R185T), sequence (O43364 129-215 R185T): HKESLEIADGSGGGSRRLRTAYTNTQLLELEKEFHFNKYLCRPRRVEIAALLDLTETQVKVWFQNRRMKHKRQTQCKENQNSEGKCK
Assay [4] has as its target ALX3 (Homo sapiens, UniProt O95076 139-225, N203Q).
Assay [5] deals with T3, PAX4 (Homo sapiens, UniProt O43316 9-242, R200Q).
T3 sequence: T1 sequence with K192Q

The target of assay [6] is HOXA2 (Homo sapiens, UniProt O43364 129-215, R185K).
HOXA2 (Homo sapiens, UniProt O43364 129-215, R185K), sequence (O43364 129-215 R185K): as the sequence (O43364 129-215 R185T) above, with T57K counted along it
Assay [7] addresses T4, PAX4 (Homo sapiens, UniProt O43316 9-242, F177V).
T4 sequence: T1 sequence with F169V, K192R

Assay [8] deals with ALX3 (Homo sapiens, UniProt O95076 139-225).
ALX3 (Homo sapiens, UniProt O95076 139-225), sequence (O95076 139-225): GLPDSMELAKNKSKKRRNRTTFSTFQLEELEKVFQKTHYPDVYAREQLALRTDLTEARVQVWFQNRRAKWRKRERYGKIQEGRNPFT
Assay [9] has as its target T5, PAX4 (Homo sapiens, UniProt O43316 9-242, F177Y).
T5 sequence: T1 sequence with F169Y, K192R

In assay [10] the target is ALX3 (Homo sapiens, UniProt O95076 139-225, L168Q).
ALX3 (Homo sapiens, UniProt O95076 139-225, L168Q), sequence (O95076 139-225 L168Q): as the sequence (O95076 139-225) above, with L30Q counted along it
Assay [11] deals with ALX3 (Homo sapiens, UniProt O95076 139-225, L168V).
ALX3 (Homo sapiens, UniProt O95076 139-225, L168V), sequence (O95076 139-225 L168V): as the sequence (O95076 139-225) above, with L30V counted along it
The target of assay [12] is T6, PAX4 (Homo sapiens, UniProt O43316 9-242, R227W).
T6 sequence: T1 sequence with K192R, R219W

The target of assay [13] is HOXA2 (Homo sapiens, UniProt O43364 129-215, Y150S).
HOXA2 (Homo sapiens, UniProt O43364 129-215, Y150S), sequence (O43364 129-215 Y150S): as the sequence (O43364 129-215 R185T) above, with Y22S, T57R counted along it
For assay [14], the target named is ALX3 (Homo sapiens, UniProt O95076 139-225, N203S).
ALX3 (Homo sapiens, UniProt O95076 139-225, N203S), sequence (O95076 139-225 N203S): as the sequence (O95076 139-225) above, with N65S counted along it
For assay [15], the target named is HOXA2 (Homo sapiens, UniProt O43364 129-215).
HOXA2 (Homo sapiens, UniProt O43364 129-215), sequence (O43364 129-215): as the sequence (O43364 129-215 R185T) above, with T57R counted along it
The target in assay [16] is HOXD13 (Homo sapiens, UniProt P35453 263-343, T313R).
HOXD13 (Homo sapiens, UniProt P35453 263-343, T313R), sequence (P35453 263-343 T313R): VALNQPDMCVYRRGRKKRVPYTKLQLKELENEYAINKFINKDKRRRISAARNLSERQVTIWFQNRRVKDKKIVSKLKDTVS
For assay [17], the target named is HOXD13 (Homo sapiens, UniProt P35453 263-343).
HOXD13 (Homo sapiens, UniProt P35453 263-343), sequence (P35453 263-343): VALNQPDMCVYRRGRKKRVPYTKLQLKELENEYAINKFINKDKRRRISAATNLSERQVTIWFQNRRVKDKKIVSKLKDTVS
The target of assay [18] is HOXD13 (Homo sapiens, UniProt P35453 263-343, T313A).
HOXD13 (Homo sapiens, UniProt P35453 263-343, T313A), sequence (P35453 263-343 T313A): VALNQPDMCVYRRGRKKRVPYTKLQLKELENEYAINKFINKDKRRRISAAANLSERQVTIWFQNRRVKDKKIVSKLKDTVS
The target in a further assay is HOXC9 (Homo sapiens, UniProt P31274 178-260, R222W).
HOXC9, sequence (P31274 178-260 R222W): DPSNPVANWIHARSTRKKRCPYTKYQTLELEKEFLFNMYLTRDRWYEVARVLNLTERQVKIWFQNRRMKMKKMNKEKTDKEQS
A further assay has as its target T7, NKX2-6 (Homo sapiens, UniProt A6NCS4 118-204, R150C).
T7 sequence: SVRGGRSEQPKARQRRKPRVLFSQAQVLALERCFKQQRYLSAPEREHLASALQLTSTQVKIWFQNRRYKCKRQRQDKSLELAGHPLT

Where a chain is given by its changes, count along the chain named.

ALX3 (Homo sapiens, UniProt O95076 139-225, N203Q), sequence (O95076 139-225 N203Q): as the sequence (O95076 139-225) above, with N65Q counted along it

As to GGGGGGGA, the binding signal is 9.06 upbm affinity estimate (log intensity, higher = more binding, comparable within an allelic series) with PAX4 [1]; 9.13 upbm affinity estimate (log intensity, higher = more binding, comparable within an allelic series) with PAX4 [2]; 6.89 upbm affinity estimate (log intensity, higher = more binding, comparable within an allelic series) with HOXA2 [3]; 7.53 upbm affinity estimate (log intensity, higher = more binding, comparable within an allelic series) with ALX3 [4]; 9.12 upbm affinity estimate (log intensity, higher = more binding, comparable within an allelic series) in the assay with PAX4 [5]; 9.81 upbm affinity estimate (log intensity, higher = more binding, comparable within an allelic series) with HOXA2 [6]. Also, the binding signal with PAX4 [7] was 9.01 upbm affinity estimate (log intensity, higher = more binding, comparable within an allelic series); with ALX3 [8] it was 7.53 upbm affinity estimate (log intensity, higher = more binding, comparable within an allelic series); with PAX4 [9], 9.15 upbm affinity estimate (log intensity, higher = more binding, comparable within an allelic series); with ALX3 [10], 7.42 upbm affinity estimate (log intensity, higher = more binding, comparable within an allelic series); with ALX3 [11] it was 7.45 upbm affinity estimate (log intensity, higher = more binding, comparable within an allelic series); with PAX4 [12], 9.15 upbm affinity estimate (log intensity, higher = more binding, comparable within an allelic series). In addition, the binding signal is 10.2 upbm affinity estimate (log intensity, higher = more binding, comparable within an allelic series) in the assay with HOXA2 [13]; 7.55 upbm affinity estimate (log intensity, higher = more binding, comparable within an allelic series) in the assay with ALX3 [14]; 7.05 upbm affinity estimate (log intensity, higher = more binding, comparable within an allelic series) in the assay with HOXA2 [15].
On to AATTTATA, for which the binding signal in the assay with PAX4 [1] is 11.2 upbm affinity estimate (log intensity, higher = more binding, comparable within an allelic series); in the assay with PAX4 [2], 11.4 upbm affinity estimate (log intensity, higher = more binding, comparable within an allelic series); with ALX3 [4], 8.61 upbm affinity estimate (log intensity, higher = more binding, comparable within an allelic series); with HOXD13 [16] it was 10.9 upbm affinity estimate (log intensity, higher = more binding, comparable within an allelic series); with PAX4 [5], 11.3 upbm affinity estimate (log intensity, higher = more binding, comparable within an allelic series); in the assay with HOXD13 [17] it was 11.7 upbm affinity estimate (log intensity, higher = more binding, comparable within an allelic series). The binding signal with PAX4 [7] was 10.6 upbm affinity estimate (log intensity, higher = more binding, comparable within an allelic series); in the assay with PAX4 [9] it was 10.8 upbm affinity estimate (log intensity, higher = more binding, comparable within an allelic series); with HOXD13 [18] it was 11.6 upbm affinity estimate (log intensity, higher = more binding, comparable within an allelic series); with HOXC9, 11.1 upbm affinity estimate (log intensity, higher = more binding, comparable within an allelic series); with PAX4 [12], 10.7 upbm affinity estimate (log intensity, higher = more binding, comparable within an allelic series); in the assay with ALX3 [14], 8.71 upbm affinity estimate (log intensity, higher = more binding, comparable within an allelic series).
Regarding GCCCCACC, the binding signal in the assay with PAX4 [1] is 9.5 upbm affinity estimate (log intensity, higher = more binding, comparable within an allelic series); with PAX4 [2] it was 9.33 upbm affinity estimate (log intensity, higher = more binding, comparable within an allelic series); in the assay with HOXD13 [16], 9.66 upbm affinity estimate (log intensity, higher = more binding, comparable within an allelic series); with PAX4 [5] it was 9.38 upbm affinity estimate (log intensity, higher = more binding, comparable within an allelic series); in the assay with HOXD13 [17] it was 9.74 upbm affinity estimate (log intensity, higher = more binding, comparable within an allelic series); with PAX4 [7], 9.19 upbm affinity estimate (log intensity, higher = more binding, comparable within an allelic series). The binding signal is 9.3 upbm affinity estimate (log intensity, higher = more binding, comparable within an allelic series) with PAX4 [9]; 9.8 upbm affinity estimate (log intensity, higher = more binding, comparable within an allelic series) in the assay with HOXD13 [18]; 9.4 upbm affinity estimate (log intensity, higher = more binding, comparable within an allelic series) with PAX4 [12].
Take GTGTAATA: the binding signal with PAX4 [1] is 10.9 upbm affinity estimate (log intensity, higher = more binding, comparable within an allelic series); with PAX4 [2], 11.1 upbm affinity estimate (log intensity, higher = more binding, comparable within an allelic series); in the assay with PAX4 [5] it was 10.8 upbm affinity estimate (log intensity, higher = more binding, comparable within an allelic series); in the assay with PAX4 [7], 10.4 upbm affinity estimate (log intensity, higher = more binding, comparable within an allelic series).
Regarding GAGCAGGC, the binding signal in the assay with PAX4 [1] was 9.17 upbm affinity estimate (log intensity, higher = more binding, comparable within an allelic series); with PAX4 [2], 9.18 upbm affinity estimate (log intensity, higher = more binding, comparable within an allelic series); with HOXA2 [3] it was 7.17 upbm affinity estimate (log intensity, higher = more binding, comparable within an allelic series); with PAX4 [5], 9.24 upbm affinity estimate (log intensity, higher = more binding, comparable within an allelic series); in the assay with HOXA2 [6], 10.1 upbm affinity estimate (log intensity, higher = more binding, comparable within an allelic series); with PAX4 [7], 9.28 upbm affinity estimate (log intensity, higher = more binding, comparable within an allelic series). In addition, the binding signal in the assay with PAX4 [9] is 9.26 upbm affinity estimate (log intensity, higher = more binding, comparable within an allelic series); with PAX4 [12], 9.32 upbm affinity estimate (log intensity, higher = more binding, comparable within an allelic series); with HOXA2 [13], 10.5 upbm affinity estimate (log intensity, higher = more binding, comparable within an allelic series); in the assay with HOXA2 [15] it was 7.04 upbm affinity estimate (log intensity, higher = more binding, comparable within an allelic series).
For the sequence CCCCGGAG, the binding signal is 9.33 upbm affinity estimate (log intensity, higher = more binding, comparable within an allelic series) with PAX4 [1]; 9.37 upbm affinity estimate (log intensity, higher = more binding, comparable within an allelic series) with PAX4 [2]; 9.25 upbm affinity estimate (log intensity, higher = more binding, comparable within an allelic series) in the assay with NKX2-6; 9.35 upbm affinity estimate (log intensity, higher = more binding, comparable within an allelic series) with PAX4 [5]; 9.22 upbm affinity estimate (log intensity, higher = more binding, comparable within an allelic series) with PAX4 [7]; 9.27 upbm affinity estimate (log intensity, higher = more binding, comparable within an allelic series) in the assay with PAX4 [9]. Also, in the assay with PAX4 [12], the binding signal was 9.32 upbm affinity estimate (log intensity, higher = more binding, comparable within an allelic series).

Values taken from publication PMC11006913.
